# Assay results reported in PubChem BioAssay (NCATS).
# Values without a mark were called inactive. Inconclusive results are not listed. Where a call stands in place of a potency, no number is given. The source made the active and inactive calls. Calls come from the whole dose curve; as a rule, active = well fitted curve in the direction sought with a large enough effect; inconclusive = small, poorly fitted or top-dose-only effect, or another doubt; inactive = no such curve, though single readings can be large; an effect the other way counts as inactive or inconclusive.
# Legend:
# [1] = target: Glutathione peroxidase 1 (Homo sapiens) (UniProt P07203); test: Primary qHTS Assay for Inhibitors of Recombinant Selenoprotein Glutathione Peroxidase 1 (GPX1) (AID 1845191); settings: recombinant GPX1, GR-coupled NADPH fluorescence, 15 min; series mostly up to 48.8 µM; note: nearly all actives have a fitted effect of over 65% in size
# Glutathione peroxidase 1 (Homo sapiens), sequence (P07203 whole entry, looked up): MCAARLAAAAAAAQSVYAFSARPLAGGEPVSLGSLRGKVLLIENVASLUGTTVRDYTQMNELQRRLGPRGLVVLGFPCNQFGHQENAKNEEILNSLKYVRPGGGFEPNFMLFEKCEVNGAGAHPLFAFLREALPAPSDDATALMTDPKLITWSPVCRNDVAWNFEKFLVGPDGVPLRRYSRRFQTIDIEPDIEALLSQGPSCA
# Summary of the method: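 GR-coupled readout: NADPH consumption tracked by fluorescence, ex 340/em 450 nm, at t=0 and after 15 min at RT. Final mix 10 nM GPX1, 1 mM GSH, 0.5 mM CHP, 0.5 mM NADPH, 100 nM GR, 0.01% BSA, following 30 min enzyme–compound preincubation.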
# [2] = target: Phospholipid hydroperoxide glutathione peroxidase GPX4 (Homo sapiens) (UniProt P36969); test: Primary qHTS Assay for Inhibitors of Recombinant Selenoprotein Glutathione Peroxidase 4 (GPX4) (AID 1845192); settings: recombinant GPX4, GR-coupled NADPH fluorescence, 15 min; series mostly up to 50 µM; note: nearly all actives have a fitted effect of over 65% in size
# Phospholipid hydroperoxide glutathione peroxidase GPX4 (Homo sapiens), sequence (P36969 whole entry, looked up): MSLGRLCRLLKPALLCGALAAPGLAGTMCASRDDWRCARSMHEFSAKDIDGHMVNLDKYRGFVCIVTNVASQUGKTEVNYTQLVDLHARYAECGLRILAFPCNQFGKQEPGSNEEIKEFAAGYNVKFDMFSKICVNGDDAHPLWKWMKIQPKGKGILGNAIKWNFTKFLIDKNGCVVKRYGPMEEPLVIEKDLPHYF
# Summary of the method: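 Steps: GPX4 plus compound, 30 min RT; add GR/GSH/NADPH master mix; start with cumene hydroperoxide; read 340/450 nm fluorescence at 0 and 15 min. Finals were 200 nM GPX4, 1 mM GSH, 0.5 mM CHP, 0.5 mM NADPH, 100 nM GR.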
# [3] = target: Luciferin 4-monooxygenase (Photinus pyralis) (UniProt P08659); test: Primary firefly luciferase (FLuc) qHTS assay for identification of artifact compounds. (AID 1845220); settings: purified firefly luciferase, luminescence, 5 min; series mostly up to 54.1 µM; note: nearly all actives have a fitted effect of over 60% in size
# Summary of the method: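 Enzymatic FLuc inhibition assay: compounds pre-exposed to luciferin/ATP (10 uM each) for 15 min, then purified P. pyralis enzyme at 10 nM added. Read-out: luminescence at 5 min.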
# [4] = Primary fluorescence-based thiol-reactive (MSTI) qHTS assay for identification of artifact compounds. (AID 1845221); settings: MSTI thiol-reactivity probe, 1 h; series mostly up to 53.8 µM; note: nearly all actives have a fitted effect of over 65% in size
# Summary of the method: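 qHTS titration of compound; 4 uM MSTI, PBS pH 7.4, 2% DMSO; 1 h RT, dark; fluorescence 525/598 nm; normalized to Acetyl-MSTI and MSTI; 4-parameter Hill fit.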
# [5] = test system: Nanoluciferase (engineered Oplophorus gracilirostris luciferase); test: Primary Nanoluciferase (NLuc) qHTS assay for identification of artifact compounds. (AID 1845222); settings: NLuc-conditioned medium, Nano-Glo luminescence, 5 min; series mostly up to 54.1 µM
# Summary of the method: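 S16 cell supernatant NLuc, 1:55; cpds qHTS; 15 min RT dark; Nano-Glo substrate 1:100, 5 min; luminescence; Hill fit of % inhibition.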
# [6] = Primary redox qHTS assay for identification of artifact compounds. (AID 1845223); settings: Amplex Red/HRP redox cycling with DTT, fluorescence; series mostly up to 53.8 µM
# Summary of the method: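 Redox-cycling detection via DTT (250 uM final) oxidation coupled to Amplex Red (25 uM)/HRP (250 mU/mL) in HBSS. 15 min preincubation plus 30 min after DTT, room temperature. Ex/Em 525/598 nm; 4-parameter Hill fit against DMSO and 10 uM DA3003.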
# Potency is the fitted concentration of half-maximal effect.
Structure (SMILES),Potency [1],Potency [2],Potency [3],Potency [4],Potency [5],Potency [6]
COc1ccccc1OCCNCC(O)CCOc1cccc2[nH]c3ccccc3c12 (stereo not drawn),inactive,inactive,inactive,inactive,inactive,inactive
COc1cc(C(=O)NCC2(N(C)C)CCCC2)cc(OC)c1OCc1ccccc1,inactive,inactive,inactive,inactive,inactive,inactive
CCCC(CCC)C(=O)NCc1ccc2c(cnn2-c2ccccc2OC)c1,inactive,inactive,inactive,inactive,inactive,inactive
Cc1cn2cc(C(=O)N(C)CCO)cc(NC3CCOc4cccc(C)c43)c2n1 (stereo not drawn),inactive,inactive,inactive,inactive,inactive,inactive
CC(=O)[C@H]1CC[C@H]2[C@@H]3CC=C4C[C@@H](OS(=O)(=O)O)CC[C@]4(C)[C@H]3CC[C@]12C,inactive,inactive,inactive,inactive,inactive,inactive
C=C1CC[C@@H]2[C@](C)(CO)[C@H](O)CC[C@@]2(C)[C@@H]1/C=C/C1=CCOC1=O,inactive,inactive,inactive,inactive,inactive,inactive
COc1ccc2c(c1O[C@H]1CCNC1)CCC2,inactive,inactive,inactive,inactive,inactive,inactive
Cc1cc(C)c(-n2cc(C)c3c(Cl)nc(C)nc32)c(C)c1,inactive,inactive,inactive,inactive,inactive,inactive
CCOc1ccc(S(=O)(=O)N2CCCCCC2)c2ccccc12,inactive,inactive,inactive,inactive,inactive,inactive
CCOc1ccc(Cc2nc(-c3c(C)nc4ccccn34)cs2)cc1,inactive,inactive,inactive,1.68 µM (active),inactive,inactive
O=C(Nc1cccc2cccnc12)c1ccc(N2C(=O)[C@@H]3C4C=CC(C4)[C@@H]3C2=O)cc1,inactive,inactive,inactive,inactive,inactive,inactive
O=C(NCCCNc1nc(Nc2cccc(CN3CCOCC3)c2)ncc1C1CC1)C1CCC1,inactive,inactive,inactive,inactive,inactive,inactive
N#Cc1ccc(COc2ccc(-c3cccc4nc(NC(=O)C5CC5)nn34)cc2)cn1,inactive,inactive,inactive,inactive,inactive,inactive
C=C1C(=O)OC2/C=C(\CO)CC/C=C(\C=O)C(O)C(OC(=O)C(C)CC)C12 (stereo not drawn),inactive,inactive,inactive,14.7 µM (active),inactive,inactive
C=C1CC2OC(=O)C(=C)C2C(OC(=O)/C(C)=C\C)CC2(C)OC1=CC2=O (stereo not drawn),inactive,inactive,inactive,inactive,inactive,inactive
C=C(C(=O)O[C@H]1C/C(C)=C/CC/C(CO)=C/[C@H]2OC(=O)C(=C)[C@H]12)C(O)CO (stereo partly drawn),inactive,inactive,inactive,inactive,inactive,inactive
Cc1cc(F)ccc1-c1nc(NCCN=C(N)NC#N)nc2c1ccc(=O)n2-c1c(F)cccc1F,20.2 µM (active),22.7 µM (active),inactive,inactive,inactive,inactive
C=CC(=O)Nc1ccc2ncnc(Nc3cccc(Br)c3)c2c1,inactive,inactive,inactive,inactive,inactive,inactive
CN(C)CCCn1cc(C2=C(c3c[nH]c4ccccc34)C(=O)NC2=O)c2ccccc21,inactive,inactive,inactive,0.423 µM (active),–,inactive
C=C1CC[C@H]2C(=C)CC[C@H]3C(=C)C(=O)O[C@@H]3[C@@H]12,inactive,inactive,inactive,inactive,inactive,inactive
C=C1C(=O)O[C@@H]2/C=C(\CO)CC/C=C(\CO)[C@H](OC(C)=O)C(OC(=O)C(C)CC)C12 (stereo partly drawn),inactive,inactive,inactive,inactive,inactive,inactive
CC(C)S(=O)(=O)Nc1ccc(F)c(C(=O)c2c[nH]c3ncc(-c4cccnc4)cc23)c1F,inactive,inactive,inactive,inactive,inactive,inactive
C=C1CC[C@@H]2[C@](C)(CO)[C@H](O)CC[C@@]2(C)[C@@H]1CC(O)C1=CCOC1=O (stereo partly drawn),inactive,inactive,inactive,inactive,–,inactive
Nc1cccc(CNC(=O)c2ccc(Oc3ccc(OCc4cccc(F)c4)cc3)nc2)c1,inactive,inactive,inactive,inactive,inactive,inactive
COc1cc(CCC2=NN=C(NC(=O)c3ccc(N4C[C@@H](C)N[C@@H](C)C4)cc3)C2)cc(OC)c1,inactive,inactive,inactive,inactive,–,inactive
COc1ccccc1OCCN1CC(COc2cccc3[nH]c4ccccc4c23)OCC1=O (stereo not drawn),inactive,inactive,inactive,inactive,inactive,inactive
O=C(NCCO)c1cccc(-c2cc(Nc3ccc(OC(F)(F)F)cc3)ncn2)c1,inactive,inactive,inactive,inactive,inactive,inactive

Structure (SMILES),Potency [1],Potency [2],Potency [3],Potency [4],Potency [5],Potency [6]
O=C(Nc1ccccc1)c1ccc(Nc2nnc(-c3ccc(O)cc3)c3ccccc23)cc1,inactive,inactive,inactive,inactive,inactive,inactive
O=C(NCc1ccccc1-c1ccccc1C(=O)NCCc1ccccn1)OCc1ccccc1,inactive,inactive,inactive,inactive,inactive,inactive
C=CC(C)(C)c1[nH]c2ccccc2c1C[C@@H]1NC(=O)[C@H](C)NC1=O,inactive,inactive,inactive,5.85 µM (active),inactive,inactive
O=C(Nc1ccc(N(Cc2ccsc2)C(=O)Cn2nnc3ccccc32)cc1)C1CC1,inactive,inactive,inactive,inactive,–,inactive
CC#CC(=O)Nc1ccc2ncnc(Nc3cccc(Br)c3)c2c1,inactive,inactive,inactive,inactive,inactive,inactive
Cn1nc(-c2ccc(C(F)(F)F)cc2)nc2c(=O)n(C)c(=O)nc1-2,25.5 µM (active),22.7 µM (active),6.01 µM (active),2.67 µM (active),3.01 µM (active),0.15 µM (active)
CC(C)(C)C1CCN(C(=O)n2ncc(C(O)(c3ccccc3)c3ccccc3)n2)CC1,inactive,inactive,inactive,inactive,inactive,inactive
Fc1ccc(-c2nc(-c3ccccc3F)[nH]c2-c2ccncc2)cc1,inactive,inactive,inactive,inactive,inactive,inactive
CNC(=O)c1cc(Oc2ccc(NC(=O)c3cccc(C(F)(F)F)c3)cc2)ccn1,inactive,inactive,inactive,inactive,inactive,inactive
CC1OC(=O)C[C@@H]2C(C(=O)O)=CO[C@@H](O[C@H]3O[C@H](CO)[C@@H](O)[C@H](O)[C@H]3O)[C@H]12 (stereo partly drawn),inactive,inactive,inactive,inactive,–,inactive
COc1ccc(NC(=O)c2ccc(C(=N)N(C)C)cc2)c(C(=O)Nc2ccc(Cl)cn2)c1,inactive,inactive,inactive,inactive,inactive,inactive
CC(C)(Cc1nc(-c2ccc(O)cn2)no1)C(=O)NC1=C(C(=O)O)CCCC1,inactive,inactive,inactive,inactive,–,inactive
c1cc(-c2cnn3cc(-c4ccc(N5CCNCC5)cc4)cnc23)c2cccnc2c1,inactive,inactive,inactive,inactive,–,inactive
CCC(=O)N1CCOc2c(cc(-c3ccc(OC)c(OC)c3)cc2OC[C@H]2CCCN(C)C2)C1,inactive,inactive,inactive,inactive,inactive,inactive
COc1cc(C(C)C)c(Oc2cnc(N)nc2N)cc1I,inactive,inactive,inactive,inactive,inactive,inactive
CC(C)C(C)C(O)C1CC23CC(=O)C4(O)C(=C2CCC3C1C)C=CC1(O)CC(O)CCC14C (stereo not drawn),inactive,inactive,inactive,inactive,–,inactive
CC(C)(C[C@@](O)(Cc1cc2ccncc2[nH]1)C(F)(F)F)c1cc(F)ccc1O,inactive,inactive,inactive,inactive,inactive,inactive
CCNC(=O)N1CCCN(c2ccc(C(=O)NCCc3ccc(Cl)cc3Cl)cc2NC(=O)c2cccc(Cl)c2)CC1,inactive,inactive,inactive,inactive,inactive,inactive
CC(=O)OC1CC(C)C2(CCC3(CC(=O)OC3O)O2)C2(C)CCCC(C)(C)C12 (stereo not drawn),inactive,inactive,inactive,inactive,–,inactive
CCCCCCCCC(=O)N[C@H](CN1CCCC1)[C@H](O)c1ccc2c(c1)OCCO2,inactive,inactive,inactive,inactive,–,inactive
O=C(c1cc(Cc2n[nH]c(=O)c3ccccc23)ccc1F)N1CCCNCC1,inactive,inactive,inactive,inactive,inactive,inactive
c1ccc(-c2ccc(CNc3nc(-c4ccccn4)nnc3-c3ccccc3)cc2)cc1,inactive,inactive,inactive,inactive,–,inactive
C=C(C)C(=O)O[C@H]1C[C@@](C)(O)C2(O)CCC(C)(/C=C3/OC(=O)C(COC)=C31)O2 (stereo partly drawn),inactive,inactive,inactive,inactive,–,inactive
CCN(c1cc(-c2ccc(CN3CCOCC3)cc2)cc(C(=O)NCc2c(C)cc(C)[nH]c2=O)c1C)C1CCOCC1,inactive,inactive,inactive,inactive,–,inactive
O=C(c1ccccn1)N(Cc1cccs1)C1(C(=O)NC2CCCCC2)CCCCC1,inactive,inactive,inactive,inactive,inactive,inactive
C=CC(C)(O)CC/C=C(/C)COC(=O)C(C)C1CCC(C)(C=C)O1 (stereo not drawn),inactive,inactive,inactive,inactive,–,inactive
C/C=C(\C)[C@@H]1C(C)=C[C@@H]2[C@H]([C@@H]1/C=C/C=C/C(=O)O)[C@@H](C)CC[C@@H]2O,inactive,inactive,inactive,–,inactive,–
